Assay results: PubChem BioAssay (NCATS)
Results filed as inconclusive are left out. The source made the active and inactive calls. Unless noted, calls follow the shape of the dose curve; as a rule, active = well fitted curve in either direction with a large enough effect (not every such curve was filed as active); inconclusive = small, poorly fitted or top-dose-only effect, or another doubt; inactive = flat fitted curve, though single readings scatter.

Tests used:
[1] = biological target: Lysosomal acid glucosylceramidase (Homo sapiens) (UniProt P04062); assay: Glucocerebrosidase-p2 (AID 348; in the data active = potency below about 10 µM; also: potency is read from the fitted curve at half-maximal effect); details: purified GBA, blue fluorogenic substrate, 40 min
Sequence of Lysosomal acid glucosylceramidase (Homo sapiens) (P04062 whole entry, looked up): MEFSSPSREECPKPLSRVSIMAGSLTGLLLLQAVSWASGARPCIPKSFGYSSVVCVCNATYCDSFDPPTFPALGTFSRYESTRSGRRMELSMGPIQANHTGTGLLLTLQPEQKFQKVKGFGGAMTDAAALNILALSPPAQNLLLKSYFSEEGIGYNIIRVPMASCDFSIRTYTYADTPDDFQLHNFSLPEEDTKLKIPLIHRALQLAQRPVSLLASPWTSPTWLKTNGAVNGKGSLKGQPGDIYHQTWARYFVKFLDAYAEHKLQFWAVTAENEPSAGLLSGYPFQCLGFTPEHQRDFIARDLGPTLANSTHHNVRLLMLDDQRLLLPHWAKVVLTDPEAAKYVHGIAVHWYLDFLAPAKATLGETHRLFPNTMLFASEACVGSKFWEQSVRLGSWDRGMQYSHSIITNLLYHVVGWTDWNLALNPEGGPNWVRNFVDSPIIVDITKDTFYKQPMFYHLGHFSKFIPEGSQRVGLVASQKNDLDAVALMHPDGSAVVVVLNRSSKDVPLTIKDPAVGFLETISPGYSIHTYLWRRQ
How it was run: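 Normal human glucocerebrosidase (0.2 nM) with blue fluorogenic substrate (80 uM final) in citrate/phosphate pH 5.9 with 10mM sodium taurocholate, 0.01% tween-20; 40 min RT, NaOH/glycine stop; fluorescence Ex 365/Em 440; AC50 from a titration from 0.6 nM upwards.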

[2] = AP1 Signaling Pathway (AID 357); details: ME-180 AP-1-bla reporter, EGF-induced, beta-lactamase ratio, 5 h; at 7.69 µM (top of the series) unless noted;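 also: ME-180 reporter cells stimulated with EGF at its EC50 level; % is scaled to controls: 0 for no effect and ±100 for the full control effect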
How it was run: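 Beta-lactamase reporter under AP-1 response element, ME-180 background. Stimulus: EC50 EGF. Compound exposure 5 h, 37 °C. Detection: CCF4, 2.5 h RT, 460/530 nm. Values: AC50 from titration.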

[3] = NFAT Signaling Pathway (AID 444); details: Jurkat NFAT-bla M1, carbachol, beta-lactamase ratio, 5 h; at 7.69 µM (top of the series) unless noted;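 also: carbachol stimulus at about its EC50 of 1 µM final; % is scaled to controls: 0 for no effect and ±100 for the full control effect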
How it was run: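 Jurkat cells with NFAT-driven β-lactamase reporter and co-expressed M1 receptor, stimulated with carbachol (final 1 uM, ~EC50), compound titration, 5 h at 37 °C. CCF4 loaded 1 h at RT; 460/530 nm ratio gave %activity and AC50.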

[4] = biological target: Glucocorticoid receptor (Homo sapiens) (UniProt P04150); assay: GR-GFP Redistribution (AID 450;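 active = compounds whose dose series gives a full or clear partial fitted curve of increased nuclear translocation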; also: potency is read from the fitted curve at half-maximal effect); details: U2OS GR-GFP nuclear translocation, laser cytometry, 2 h
Sequence of Glucocorticoid receptor (Homo sapiens) (P04150 whole entry, looked up, the tested form may be a part): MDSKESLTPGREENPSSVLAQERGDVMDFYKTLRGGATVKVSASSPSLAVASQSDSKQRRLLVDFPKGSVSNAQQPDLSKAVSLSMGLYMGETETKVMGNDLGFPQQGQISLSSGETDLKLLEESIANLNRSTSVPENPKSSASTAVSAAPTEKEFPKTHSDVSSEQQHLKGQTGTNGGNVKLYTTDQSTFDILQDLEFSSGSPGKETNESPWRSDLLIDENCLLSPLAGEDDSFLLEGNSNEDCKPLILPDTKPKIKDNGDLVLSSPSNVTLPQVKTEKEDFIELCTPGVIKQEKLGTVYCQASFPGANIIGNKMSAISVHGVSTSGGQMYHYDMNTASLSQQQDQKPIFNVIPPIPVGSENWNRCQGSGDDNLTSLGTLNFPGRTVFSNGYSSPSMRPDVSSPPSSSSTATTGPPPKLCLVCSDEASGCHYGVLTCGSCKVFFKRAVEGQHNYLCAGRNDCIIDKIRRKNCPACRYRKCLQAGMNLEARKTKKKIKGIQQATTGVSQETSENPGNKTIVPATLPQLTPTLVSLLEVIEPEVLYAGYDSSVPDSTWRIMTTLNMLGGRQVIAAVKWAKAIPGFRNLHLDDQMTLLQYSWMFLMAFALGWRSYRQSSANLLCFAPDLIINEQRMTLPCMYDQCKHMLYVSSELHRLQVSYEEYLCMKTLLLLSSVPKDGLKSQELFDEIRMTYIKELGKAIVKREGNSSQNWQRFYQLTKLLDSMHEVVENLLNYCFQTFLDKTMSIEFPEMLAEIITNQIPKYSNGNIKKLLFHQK

[5] = biological target: Glucocorticoid receptor (Homo sapiens) (UniProt P04150); assay: GR-EFC Redistribution (AID 451; calls by dose curve; also: potency is read from the fitted curve at half-maximal effect); details: CHO-K1 GR-EFC translocation, beta-gal luminescence, 2 h
How it was run: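 CHO-K1 cells expressing nuclear EA and GR-ED fragments of b-gal; compounds titrated up to 46 uM final, 2 h at 37 C. GR nuclear translocation read as complemented b-gal luminescence after 1 h RT detection.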

[6] = biological target: Mitogen-activated protein kinase 10 (Mus musculus) (UniProt Q61831); assay: JNK3 AlphaScreen Assay (AID 530); details: JNK3 lysate, c-Jun phosphorylation; series mostly up to 57.1 µM;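 also: kinase came from lysate of stimulated human HepG2 cells; signal reports phosphorylation of biotinylated GST-cJun 1-79 at Ser73 with 10 µM ATP; % is scaled to controls: 0 for no effect and ±100 for the full control effect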
How it was run: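 Activity was read by AlphaScreen after JNK3-containing HepG2 lysate (cytokine pre-activated) phosphorylated biotinylated GST-cJun with 10 uM ATP at room temperature. Phospho-Ser73 cJun antibody with Protein-A acceptor beads provided detection.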

[7] = biological target: 3',5'-cyclic-AMP phosphodiesterase 4B (Homo sapiens) (UniProt Q07343); assay: qHTS Assay for Inhibitors of PDE-IV (AID 607; active = well fitted activation curve with a large enough effect in the main read-out, with a control signal flat, not every such curve was filed as active; also: % of control where 0% means no effect); details: HEK293 ACTOne CNG channel cells, membrane potential fluorescence; series mostly up to 22.9 µM
Sequence of 3',5'-cyclic-AMP phosphodiesterase 4B (Homo sapiens) (Q07343 whole entry, looked up): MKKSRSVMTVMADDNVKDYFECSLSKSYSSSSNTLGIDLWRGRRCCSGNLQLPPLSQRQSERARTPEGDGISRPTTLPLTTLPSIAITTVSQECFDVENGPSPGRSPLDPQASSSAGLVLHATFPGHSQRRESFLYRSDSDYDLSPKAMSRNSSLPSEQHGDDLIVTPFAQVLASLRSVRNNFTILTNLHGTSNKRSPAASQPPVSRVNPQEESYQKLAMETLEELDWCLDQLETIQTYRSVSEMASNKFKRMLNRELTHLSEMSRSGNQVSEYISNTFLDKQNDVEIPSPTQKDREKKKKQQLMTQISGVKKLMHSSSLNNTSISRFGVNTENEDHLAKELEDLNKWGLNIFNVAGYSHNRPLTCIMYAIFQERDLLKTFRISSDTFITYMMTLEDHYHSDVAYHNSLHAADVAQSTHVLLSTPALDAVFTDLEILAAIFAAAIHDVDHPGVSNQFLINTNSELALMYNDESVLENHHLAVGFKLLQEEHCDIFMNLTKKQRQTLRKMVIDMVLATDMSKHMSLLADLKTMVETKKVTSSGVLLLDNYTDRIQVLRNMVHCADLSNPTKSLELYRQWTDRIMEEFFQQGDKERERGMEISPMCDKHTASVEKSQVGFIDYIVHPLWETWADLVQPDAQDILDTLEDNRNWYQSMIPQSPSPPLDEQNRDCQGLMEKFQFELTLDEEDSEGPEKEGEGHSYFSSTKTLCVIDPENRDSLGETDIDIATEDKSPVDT
How it was run: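 The readout is membrane depolarisation from a cAMP-sensing CNG channel, detected with a potential dye at ex 535/em 590. Cells were HEK293-derived (endogenous PDE-IV) at 1000 cells/well, titrated up to 22.9 uM final.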

[8] = Confirmation and Secondary Assay for Modulators of Hemoglobin Beta Chain Splicing at IVS2 705 locus (AID 930; active = well fitted curve in the direction sought with a large enough effect; an effect the other way counts as inactive or inconclusive;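 also: HeLa cells stably expressing the EGFP-705 splicing reporter; GFP fluorescence per well restored by corrected splicing of the IVS2-705 intron in EGFP; % of control where 0% means no effect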); details: HeLa EGFP-705 splicing reporter, GFP fluorescence, 48 h; series mostly up to 38.3 µM
How it was run: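 HeLa EGFP-705 reporter; 500 cells/well, o/n 37C 5% CO2; cpd 2 d; 488 ex/500-520 em laser scan; total peak GFP intensity/well. Ref: 500 nM […] antisense PNA.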

[9] = qHTS Assay for Lipid Storage Modulators (AID 1519; calls by dose curve); details: Drosophila S3 cells, BODIPY lipid droplet/cell ratio, laser cytometry, cells loaded with oleic acid; for activity change, negative = inhibition: at 57.5 µM (top of the series)
How it was run: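 Cells seeded at 5,000 per well were treated with compounds over a concentration series and loaded with oleic acid (400 uM, as added). Lipid droplet fluorescence (488 nm excitation, 500-530 nm channel) was read by laser-scanning cytometry and normalized to 20 uM Triacsin C.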

[10] = biological target: Ubiquitin carboxyl-terminal hydrolase 1 (Homo sapiens) (UniProt O94782); assay: Inhibitors of USP1/UAF1: Pilot qHTS (AID 504865; active = well fitted curve in the direction sought with a large enough effect; an effect the other way counts as inactive or inconclusive;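 also: rhodamine fluorescence freed from ubiquitin-rhodamine substrate followed over time; top concentration of the series differs between compounds; % is scaled to controls: 0 for no effect and ±100 for the full control effect; nearly all actives have a fitted effect of over 35% in size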); details: purified USP1/UAF1, Ub-rhodamine cleavage fluorescence; series mostly up to 54.9 µM
Sequence of Ubiquitin carboxyl-terminal hydrolase 1 (Homo sapiens) (O94782 whole entry, looked up): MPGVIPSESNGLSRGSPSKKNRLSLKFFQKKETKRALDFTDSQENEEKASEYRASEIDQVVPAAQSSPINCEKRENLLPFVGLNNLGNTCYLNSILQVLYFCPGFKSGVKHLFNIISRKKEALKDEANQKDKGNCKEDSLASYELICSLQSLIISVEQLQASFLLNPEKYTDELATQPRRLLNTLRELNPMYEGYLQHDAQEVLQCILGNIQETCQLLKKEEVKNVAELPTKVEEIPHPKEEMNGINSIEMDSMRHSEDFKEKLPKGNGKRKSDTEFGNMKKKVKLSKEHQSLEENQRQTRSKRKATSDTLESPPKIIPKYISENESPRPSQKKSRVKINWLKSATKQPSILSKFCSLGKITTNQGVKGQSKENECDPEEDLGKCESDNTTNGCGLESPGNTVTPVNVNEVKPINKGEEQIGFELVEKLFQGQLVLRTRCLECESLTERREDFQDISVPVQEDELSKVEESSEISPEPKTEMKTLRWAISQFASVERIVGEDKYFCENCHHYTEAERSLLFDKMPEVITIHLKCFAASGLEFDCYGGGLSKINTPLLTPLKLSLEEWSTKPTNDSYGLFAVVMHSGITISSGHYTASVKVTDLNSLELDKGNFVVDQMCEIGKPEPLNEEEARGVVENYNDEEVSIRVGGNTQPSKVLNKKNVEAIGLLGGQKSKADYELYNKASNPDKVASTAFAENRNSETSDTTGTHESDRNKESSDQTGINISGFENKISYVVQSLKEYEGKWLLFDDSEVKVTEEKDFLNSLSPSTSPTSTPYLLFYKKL
How it was run: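 In 50mM HEPES pH 7.8 containing 0.5mM EDTA, 1mM TCEP, 0.1 mg/ml BSA and 0.01% Tween-20, 1nM USP1/UAF1 is exposed to compound for 15 min, then Ub-Rho (150nM final) is added and fluorescence is read over time.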

[11] = Primary qHTS for small molecule stabilizers of the endoplasmic reticulum resident proteome: Secreted ER Calcium Modulated Protein (SERCaMP) assay (AID 1508630; active = well fitted curve in the direction sought with a large enough effect; an effect the other way counts as inactive or inconclusive; also: % is scaled to controls: 0 for no effect and ±100 for the full control effect); details: SH-SY5Y GLuc-SERCaMP (Gaussia luciferase released on ER calcium loss) secretion, thapsigargin, luminescence; series mostly up to 38.4 µM
How it was run: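 The SH-SY5Y reporter protocol was run at 3 concentrations up to 38.3 uM (primary) or 11 concentrations (follow-up): 16 h compound, 100 nM thapsigargin for 4 h, then extracellular luciferase luminescence.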

[12] = Stat Signaling Pathway (AID 446); details: ME-180 (cervical carcinoma) SIE beta-lactamase reporter, IL-6 stimulated, 5 h; at 7.69 µM (top of the series) unless noted
How it was run: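 Emission at 460 and 530 nm (excitation 405 nm) reports SIE-controlled beta-lactamase in ME-180 cells. Cells received compound with 40 pM IL-6 for 5 hrs at 37 C; data scaled between 300 pM IL-6 and 125 nM JAK-inhibitor controls.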

[13] = Confirmation and Secondary Assay for Modulators of Hemoglobin Beta Chain Splicing at IVS2 654 locus (AID 910; active = well fitted curve in the direction sought with a large enough effect; an effect the other way counts as inactive or inconclusive;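 also: HeLa cells stably carrying EGFP split by mutant beta-globin IVS2-654 intron; % of control where 0% means no effect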); details: HeLa EGFP-654 splicing reporter, GFP fluorescence, 48 h; series mostly up to 38.3 µM
How it was run: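 HeLa cells stably expressing EGFP interrupted by β-globin IVS2-654 intron, seeded overnight in Opti-MEM/2% FCS, then treated 2 days at 37 °C. Restored splicing read as total peak GFP intensity per well by laser scanning cytometry (488 nm excitation, 500–520 nm emission); 500 nM antisense PNA as control.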

[14] = measured here: cell count channel max response
[15] = measured here: lipid channel max response

Cc1cccc(CNc2cc(-c3cccnc3)ncn2)c1
-22.1%: max response [9, 15]
inactive: Potency [1] > 11.4 µM | activity change, negative = inhibition [2] -15.4% | activity change, negative = inhibition [3] -0.57% | Potency [4] > 46 µM | Potency [5] > 46 µM | Potency [6] | Potency [7] | outcome [8] | activity change, negative = inhibition [9] -14.1% | Potency [10] | outcome [11]
-10.4%: max response [9, 14]

CC(C)CN1CCC2(CC1)CCN(C(=O)c1ccco1)CC2
inactive: Potency [1] > 11.4 µM | activity change, negative = inhibition [2] 10.1% | activity, negative = inhibition [12] -2.71% | Potency [5] > 46 µM | Potency [6] | Potency [7] | activity change, negative = inhibition [9] -0.991% | outcome [11]
1.45%: max response [9, 15]
-0.576%: max response [9, 14]

COCC(=O)N1CCC2(CCCN(C(c3ccccc3)c3ccccc3)C2)CC1
15.7%: max response [9, 14]
inactive: Potency [1] > 11.4 µM | activity change, negative = inhibition [2] -6.37% | activity, negative = inhibition [12] 16.7% | Potency [5] > 46 µM | Potency [6] | Potency [7] | activity change, negative = inhibition [9] -0.272% | outcome [11]
20.6%: max response [9, 15]

N#Cc1ccc(CN2CCC3(CC2)CCN(C(=O)c2ccco2)CC3)cc1
24%: max response [9, 15]
20.4%: max response [9, 14]
inactive: Potency [1] > 11.4 µM | activity change, negative = inhibition [2] -11.2% | activity, negative = inhibition [12] -4.42% | Potency [5] > 46 µM | Potency [6] | Potency [7] | activity change, negative = inhibition [9] 1.05% | outcome [11]

O=C(c1cnccn1)N1CCC2(CCN(Cc3cc(C(F)(F)F)cc(C(F)(F)F)c3)CC2)CC1
13.6%: max response [9, 14]
inactive: Potency [1] > 11.4 µM | activity change, negative = inhibition [2] 6.25% | activity, negative = inhibition [12] -5.04% | Potency [5] > 46 µM | Potency [6] | Potency [7] | activity change, negative = inhibition [9] 2.5% | outcome [11]
15.1%: max response [9, 15]

CC(C)CN1CC2(CCN(C(=O)c3cnccn3)CC2)C1
20.3%: max response [9, 15]
13.2%: max response [9, 14]
inactive: Potency [1] > 11.4 µM | activity change, negative = inhibition [2] -4.93% | activity, negative = inhibition [12] -6.85% | Potency [5] > 46 µM | Potency [6] | Potency [7] | activity change, negative = inhibition [9] 3.58% | outcome [11]

COC(=O)N1CCC2(CCN(Cc3ccc(C#N)cc3)CC2)CC1
inactive: Potency [1] > 11.4 µM | activity change, negative = inhibition [2] -12.5% | activity, negative = inhibition [12] 21.3% | Potency [5] > 46 µM | Potency [6] | Potency [7] | activity change, negative = inhibition [9] 6.51% | outcome [11]
5.74%: max response [9, 14]
14.3%: max response [9, 15]

COC(=O)N1CCC2(CCN(Cc3ccccc3)CC2)CC1
-0.656%: max response [9, 14]
4.63%: max response [9, 15]
inactive: Potency [1] > 11.4 µM | activity change, negative = inhibition [2] -5.32% | activity, negative = inhibition [12] -1.16% | Potency [5] > 46 µM | Potency [6] | Potency [7] | activity change, negative = inhibition [9] 2.47% | outcome [11]

N#Cc1cccc(NC(=O)N2CC3(CCN(C(=O)c4ccco4)CC3)C2)c1
inactive: Potency [1] > 11.4 µM | activity change, negative = inhibition [2] -10.9% | activity, negative = inhibition [12] 19.7% | Potency [5] > 46 µM | Potency [6] | Potency [7] | activity change, negative = inhibition [9] 4.67% | outcome [11]
3.49%: max response [9, 14]
11.7%: max response [9, 15]

N#Cc1ccc(CN2CC3(CCN(C(=O)c4ccco4)CC3)C2)cc1
inactive: Potency [1] > 11.4 µM | activity change, negative = inhibition [2] -7.09% | activity, negative = inhibition [12] 4.26% | Potency [5] > 46 µM | Potency [6] | Potency [7] | activity change, negative = inhibition [9] 4.77% | outcome [11]
23.7%: max response [9, 15]
18.6%: max response [9, 14]

N#Cc1ccc(CN2CCCC3(CCN(C(=O)c4ccco4)CC3)C2)cc1
-5.31%: max response [9, 14]
inactive: Potency [1] > 11.4 µM | activity change, negative = inhibition [2] -7.19% | activity, negative = inhibition [12] 4.81% | Potency [5] > 46 µM | Potency [6] | Potency [7] | activity change, negative = inhibition [9] -5.76% | outcome [11]
-10.9%: max response [9, 15]

O=C(c1cccc(F)c1)N1CCC2(CCCN(c3ccncc3)C2)CC1
inactive: Potency [1] > 11.4 µM | activity change, negative = inhibition [2] 8.58% | activity, negative = inhibition [12] -8.19% | Potency [5] > 46 µM | Potency [6] | Potency [7] | activity change, negative = inhibition [9] 3.69% | outcome [11]
9.25%: max response [9, 14]
16.5%: max response [9, 15]

COc1ccc2[nH]cc(CCNc3nc(-c4cccc(NS(C)(=O)=O)c4)nc4ccccc34)c2c1
inactive: Potency [1] > 11.4 µM | activity change, negative = inhibition [2] -29.4% | activity, negative = inhibition [12] -28.4% | Potency [4] > 46 µM | Potency [5] > 46 µM | Potency [6] | Potency [7] | Potency [13] | outcome [8] | activity change, negative = inhibition [9] 8.36% | Potency [10] | outcome [11]
-14.6%: max response [9, 14]
-4.03%: max response [9, 15]

COc1ccc(C(=O)N2CCC3(CC2)CN(c2ccc(-c4ccccc4)cc2)C3)cc1
inactive: Potency [1] > 11.4 µM | activity change, negative = inhibition [2] -5.62% | activity change, negative = inhibition [3] -9.07% | Potency [5] > 46 µM | Potency [6] | Potency [7] | activity change, negative = inhibition [9] -3.67% | outcome [11]
9.2%: max response [9, 14]
7.61%: max response [9, 15]

N#Cc1ccc(CN2CCC3(CCNCC3)CC2)cc1
9.11%: max response [9, 14]
14.9%: max response [9, 15]
inactive: Potency [1] > 11.4 µM | activity change, negative = inhibition [2] 1.45% | activity, negative = inhibition [12] 2.48% | Potency [5] > 46 µM | Potency [6] | Potency [7] | activity change, negative = inhibition [9] 1.87% | outcome [11]

CN1CC[C@@]2(CCCN(S(=O)(=O)c3ccccc3)C2)C1
6.91%: max response [9, 14]
inactive: Potency [1] > 11.4 µM | activity change, negative = inhibition [2] -25.8% | activity, negative = inhibition [12] 3.36% | Potency [5] > 46 µM | Potency [6] | Potency [7] | activity change, negative = inhibition [9] 5.6% | outcome [11]
16.3%: max response [9, 15]
